Experimental data as given in PubChem BioAssay (NCATS).
Inconclusive results are not listed. Entries that show only a call come without a potency. Activity calls are given as the source filed them. Calls come from the whole dose curve; as a rule, active = well fitted inhibition curve with a large enough effect; inconclusive = small, poorly fitted or top-dose-only effect; inactive = no such curve, though single readings can be large or run the other way.

Columns and labels:
[1] = tested on: Zika virus NS2B-NS3 protease (unlinked complex); test: Primary screen GU Rhodamine qHTS for Zika virus inhibitors: Unlinked NS2B-NS3 protease assay (AID 1347159); note: nearly all actives have a fitted effect of over 60% in size; note: potency is the fitted concentration of half-maximal effect
How it was run: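 A qHTS format was used, with compound concentrations ranging up to 114 microM. Each compound was preincubated with 25 nM NS2B-NS3 protease, and the substrate was then added at 1.5 microM. Curves were fitted with a 4-parameter Hill model.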

[2] = tested on: Zika virus NS2B-NS3 protease (linked construct); test: Primary screen NINDS Rhodamine qHTS for Zika virus inhibitors (AID 1347160); note: nearly all actives have a fitted effect of over 55% in size
How it was run: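 Kinetic fluorescence (Ex 480 nm, Em 540 nm) over 15 min with 1.5 microM Rhodamine110 peptide and 25 nM linked protease.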

Row | SMILES | activity change, negative = inhibition [1] | activity change, negative = inhibition [2] | Potency [1] | Potency [2]
1 | C[C@H](N)C(=O)N[C@@H](Cc1ccc(O)cc1)C(=O)N1CCC[C@H]1C(=O)NCC(=O)N[C@@H](CCCCN)C(=O)N[C@@H](Cc1ccccc1)C(N)=O | 124% [at 19.1 µM] (inactive) | 9.61% [at 10.7 µM] (inactive) | – | –
2 | Cc1c(NC(=O)c2cc(C(N)=O)nc3cc(F)ccc23)c(C(F)(F)F)nn1Cc1ccc(C#N)cc1 | – | – | inactive | inactive
3 | CC1(C)CC[C@]2(C(=O)OC3OC(CO)C(O)C(O)C3O)CC[C@]3(C)C(=CCC4[C@@]5(C)CC[C@H](OC6OC(C(=O)O)C(O)C(OC7OC(CO)C(O)C(O)C7O)C6O)C(C)(C)C5CC[C@]43C)C2C1 (some centres not stated) | – | – | inactive | inactive
4 | CN(C)C/C=C/C(=O)Nc1cccc(C(=O)Nc2ccc(Nc3nccc(-c4cccnc4)n3)cc2)c1 | – | – | 79.4 µM (active) | inactive
5 | C=C1C(=O)O[C@H]2[C@H]1CC/C(C)=C/CC[C@@]1(C)O[C@@H]21 | – | – | inactive | inactive
6 | COC(=O)[C@@]1(c2ccc(C)cc2)C[C@H]1CN1CCC(O)(c2ccccc2)CC1 | – | – | inactive | inactive
7 | O=C(NCc1ccc(S(=O)(=O)c2cc(F)cc(F)c2)cc1)c1ccc2nccn2c1 | – | – | inactive | inactive
8 | COc1ccc(C2(O)c3ccccc3NC(=O)C2O)cc1 (configuration not stated) | – | – | inactive | inactive
9 | Nc1ncnc2c1ncn2CCNCCCCCO | – | – | inactive | inactive
10 | CC1(CCOC2OC(CO)C(O)C(O)C2O)CCC23OC2(C1)C(O)CC1C(C)(C(=O)O)CCCC13C (configuration not stated) | – | – | inactive | inactive
11 | COC(=O)C[C@H]1C(C)(C)[C@H](OC(=O)C(C)C)[C@@]2(O)C(=O)[C@]1(C)C1CC[C@]3(C)C(CC(=O)O[C@H]3c3ccoc3)[C@]13O[C@@H]32 (some centres not stated) | – | – | inactive | inactive
